test system: VDR:RXRa (NR concentration 270 nM, RXRa partner concentration 90 nM); assay: PBM binding z-score (relative to random genomic background probes); higher = stronger binding; sequences stand for … in GC…GCGATTGACAGCGTAGAATGAAGG
Description: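 Protein-binding microarray (Agilent 4x180K custom design, double-stranded 60-nt probes: 5' GC cap, 34-nt variable region, 24-nt constant primer region; full probe sequence given). Purified or IVT nuclear receptor:RXRα heterodimers (3:1 NR:RXRα, mostly 270:90 nM) or homodimers were incubated for 1 h in PBS with 2% milk and no ligand, then detected with Alexa488 antibodies. Fluorescence from o1-orientation probes (~5 replicates averaged) was converted to z-scores against 500 random hg19 background probes. Variable regions are seed direct-repeat (DR0–DR5) sites, all their single-nucleotide variants and half-site ablations.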

Sequence	PBM binding z-score
TGAATGAAGTTATAAGATCAGGGAACGTTGCAAA	-0.457
CCGAGTAGGTTATTGGGCATTCAGGCAACGGTGA	-0.494
GCATATAGGTATTACAAGGTGAAAGTCCGATTGT	0.134
GCAGAGAGGTGAAACGCAGGTAACTCAGGGTGGC	0.186
TAGCCTTGGTCAGATCGGGCCAGTATACGCTATA	-0.557
ATATCAAGGTGATCGTGAGGTCGTTGATACTAAC	3.33
ATCTCTAGGTAAAGTCCAGTGAAAGATCGATAGA	-0.12
AGAATGAGGTTATACGTAGATCACGGAAGAAAGT	1.61
CGTCGAAGTTCAAGGTAACGTAACAGAAAGCAGC	2.09
ATCTCTAGGTAAAGATAGTTAAGTGAATGCAAAT	0.487
CGAACTAGGTCAGAACAGGACAATGAAGGATGAT	1.11
TCCATTAGTTGATTAGGGCAACCGAAACAGCGGA	0.545
TCTGCTGGGTCAGTTGGTCAGCTAACGAGCTGCC	0.238
ATATGTAGGTAATCGGGTCATTCAGTTTGCGCAT	4.7
TCTATTAGTTGATTATGGCAACCGAAACAGCGGA	1.08
CAAACTAGGTGACGAAAGGTCAAAGTCGAATGAC	5.16
TCTTGTAGAGCAAGCAGGTTAAGAAAGCCTGAGT	-0.323
GCTACTAGGTCAGGTTGGTCAGCTAACGGGTACG	0.914
CCAGACAGGTGTAAGGTAACTCAGTCTGGTACGC	0.0147
AGTCAAAGTTCATCCAGGTAACGTAAGATATGCT	5.39

Sequence	PBM binding z-score
ACTATTAGTTGACTTAGGGCAACGGATACGACGC	0.248
GGAACGAGGGCAAAGTTGATAACATCTGTCGACG	1.68
AGAATGAGGTTATACGTAGTTCAGGGAAGAAAGT	3.09
CCAACTAGGTCACCGGAAGGTCAAAGTCCGCATG	5.87
CCTTCCGGGTCACTGACAGGTTATAGCATTTGGA	3.83
GCTAGCAGGCGATTTGGGTCACTCAATGACGGGC	-0.205
AGAACGAGGGCACCCTGAGTTGATAGCAGAGTAG	1.47
ATCGAAAGGTCGTGGGGTGAGTATACAGAAAGGC	4.83
CGTCCAAGTTCAAGGTCAGTGAAAGAGACTCGAA	3.88
CTCGAAAGGTCGGTCGAGGTGAGTATACGGATAA	2.25
CGAACTAGGTCCTCCAGGACAGTGAATACATTGA	-0.247
CCTAGTTGGTAAGGAGGTCACACACCGGATATGA	3.53
GCGATTGGGGCATCAGCAGGTTACCATAACTTAA	0.0705
AATACAGAGTCACTAGGCCAGAGTAGGTACGAAT	-0.0941
GGAACGAGGCCATTCGAGTTGATAGCATGGCGAT	1.43
CGTCCAAGGTCAATGCTAGGTCAGAGAAAGCATT	4.76
TCTTATAGATCAACAGGAGGTTAAGAAAGATCGA	1.01
ATATGTAGGTTACATCTGGGTCATTCAGGCTATG	3.04
CATACAGGGTCAGTTAGGCCAGAGTAGGGACGGC	3.05
TCATATAGGTAATACAGGGGAAAGTCGGCATCTA	1.06
